Shown are actives, neighbours in structure and some others; about 2.5% of the full set was active somewhere.
ClpP mod – qHTS Assay for Activators of ClpP; ATP-dependent Clp protease proteolytic subunit (Bacillus subtilis (strain 168)), P80244; purified B. subtilis ClpP, FRET peptide cleavage, 20 min; Potency, µM (doses to about 57.5 µM), for the others: at the highest dose activity change, negative = active; 1.9% of 340,000 active; AID 651965, 2013; active = well fitted falling curve with a large enough effect; inconclusive = small, poorly fitted or top-dose-only effect; inactive = no such curve, though single readings can be large or run the other way; note: potency is the fitted concentration of half-maximal effect; the source files actives as falling curves though it sought activators and does not explain the sign; nearly all actives have a fitted effect of over 65% in size
Target sequence (P80244 whole entry, looked up): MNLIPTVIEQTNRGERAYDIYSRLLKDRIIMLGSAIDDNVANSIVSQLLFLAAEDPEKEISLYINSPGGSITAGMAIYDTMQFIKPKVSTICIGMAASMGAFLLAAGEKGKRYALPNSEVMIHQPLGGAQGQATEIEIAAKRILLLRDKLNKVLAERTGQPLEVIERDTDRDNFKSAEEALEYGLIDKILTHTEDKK
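Purified B. subtilis ClpP, 10 microg/mL final in Tris/HCl pH8 with KCl, BSA, glycerol and Tween-20, cleaved an Abz/nitrotyrosine-quenched decapeptide. Fluorescence (ex 320, em 430) was read at 0 and 20 min at room temperature. Delta was normalized to 5.8 microM ADEP and DMSO/no-enzyme controls.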
TrxR1 substrate – qHTS Assay for Substrates of Mammalian Selenoprotein Thioredoxin Reductase 1 (TrxR1): qHTS; Thioredoxin reductase 1, cytoplasmic (Rattus norvegicus), O89049; purified TrxR1 substrate turnover, NADPH consumption readout; Potency, µM (top dose mostly 114 µM), inactives show at the highest dose activity change, negative = substrate turnover; 0.01% of 390,000 active; note: potency is the fitted concentration of half-maximal effect; % is set by controls: 0 for no effect and ±100 for the full control effect; nearly all actives have a fitted effect of over 50% in size
Target sequence (O89049 whole entry, looked up): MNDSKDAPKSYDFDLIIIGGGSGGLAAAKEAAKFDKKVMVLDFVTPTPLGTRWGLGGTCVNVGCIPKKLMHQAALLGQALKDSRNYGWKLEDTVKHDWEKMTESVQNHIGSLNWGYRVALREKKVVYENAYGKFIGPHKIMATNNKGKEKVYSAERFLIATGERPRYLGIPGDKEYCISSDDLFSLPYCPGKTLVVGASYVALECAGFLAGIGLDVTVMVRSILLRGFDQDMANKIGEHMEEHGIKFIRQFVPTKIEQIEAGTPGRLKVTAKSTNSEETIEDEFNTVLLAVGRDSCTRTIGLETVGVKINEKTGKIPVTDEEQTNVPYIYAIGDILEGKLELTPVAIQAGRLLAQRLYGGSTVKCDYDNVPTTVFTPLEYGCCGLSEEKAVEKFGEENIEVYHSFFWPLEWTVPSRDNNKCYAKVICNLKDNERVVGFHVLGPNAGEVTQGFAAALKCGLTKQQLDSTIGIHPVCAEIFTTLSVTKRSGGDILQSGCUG
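Rat TrxR1, dispensed at 90 nM, was prereduced with 400 uM NADPH (final) for 5 min at ~22 deg C, then incubated with compound 15 min before 400 uM selenite. A first-read NADPH fluorescence drop versus no-compound background flagged substrates.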
miR-21 act – qHTS Assay for Modulators of miRNAs and/orActivators of miR-21; HeLa miR-21 FLuc reporter, luciferase, 48 h; Potency, µM (highest dose often 38.3 µM), inactives show at the highest dose activity change, positive = activation, most hits filed as activators; 340,000 tested, under 10 active;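 note: % of control where 0% means no effect; miR-21 action dims this reporter so a rising signal means less miR-21 action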
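Compounds were titrated across several concentrations (up to approximately 40 uM) and incubated 48 hours with HeLa miR-21-FLuc reporter cells (miR-21 target sequence downstream of FLuc, endogenous miR-21). Readout was firefly luciferase luminescence after lytic detection reagent.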
rTrxR1 inhibitor – qHTS Assay for Inhibitors of Mammalian Selenoprotein Thioredoxin Reductase 1 (TrxR1): qHTS; recombinant rTrxR1, NADPH fluorescence consumption, selenite substrate; Potency, µM (titrated, usually from 114 µM), inactives show at the highest dose activity change, negative = inhibition, hits mostly inhibitors; Thioredoxin reductase 1, cytoplasmic (Rattus norvegicus), O89049; 1% of 390,000 active; note: potency is the fitted concentration of half-maximal effect; % is set by controls: 0 for no effect and ±100 for the full control effect; nearly all actives have a fitted effect of over 65% in size
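Rat TrxR1 (90 nM in the dispensed reagent) was pre-reduced with 400 uM NADPH for 5 min at room temperature, then incubated with compound for 15 min. After 400 uM selenite was added, NADPH fluorescence (Ex 340/Em 450 nm) was followed for 8 min.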
Anesthetic bind – qHTS Assay for Identification of Novel General Anesthetics. Ferritin light chain (Equus caballus), P02791. apoferritin/1-aminoanthracene competitive binding, fluorescence. Potency, µM (highest dose often 77.5 µM), inactives show top-dose activity change, negative = displacement, usual class: inhibitors. 0.074% of 350,000 active; note: potency is the fitted concentration of half-maximal effect; % is set by controls: 0 for no effect and ±100 for the full control effect; nearly all actives have a fitted effect of over 20% in size
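Steps: apoferritin (10 uM) was premixed with half-saturated 1-AMA in PBS, compounds were pin-transferred, plates stood 10 min at room temperature, fluorescence was read at 380/535 nm, and curves were fitted with a Hill equation.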
The depositor's hits bear a star; [ ] = another dose, or the depositor's remark. Unless noted, calls come from the whole dose curve; as a rule, active = well fitted curve in the direction sought with a large enough effect; inconclusive = small, poorly fitted or top-dose-only effect, or another doubt; inactive = no such curve, though single readings can be large; an effect the other way counts as inactive or inconclusive.

`Cc1ccc(S(=O)(=O)c2nnn3c2nc(NCc2ccccc2)c2sccc23)cc1` gave ClpP mod 20µM*, TrxR1 substrate 21.9%, miR-21 act -6.2%, rTrxR1 inhibitor 50.6% and Anesthetic bind -15.4%.
`N=c1c(C(=O)NCc2ccco2)cc2c(=O)n3ccccc3nc2n1CC1CCCO1` (stereo not drawn) gave ClpP mod 28.2µM*, TrxR1 substrate 111.7% and rTrxR1 inhibitor -23.9%.
Screening O=c1[nH]c2ccccc2nc1NCCN1CCOCC1 returned ClpP mod 31.6µM*, TrxR1 substrate 7.9%[57.1 µM], miR-21 act -8.1%, rTrxR1 inhibitor -5.9%[57.1 µM] and Anesthetic bind 2.7%.
Screening CCc1ccc(C(=O)c2cn(CC(=O)Nc3cc(F)ccc3F)c3nc(C)ccc3c2=O)cc1 returned ClpP mod 1.4%, TrxR1 substrate -0.3%[57.1 µM], miR-21 act 2.6%, rTrxR1 inhibitor 1.4%[57.1 µM] and Anesthetic bind inconclusive.
O=C(NCc1ccccc1Cl)c1ccc(S(=O)(=O)N2CCCC2)cc1 was read as ClpP mod 0.7%, TrxR1 substrate -17.6% and rTrxR1 inhibitor -16.4%.
For Cc1ccc(-c2cc(C(=O)N3CC(C)OC(C)C3)c3ccccc3n2)o1 (stereo not drawn) the results were ClpP mod 14.1µM*, TrxR1 substrate 352.7% and rTrxR1 inhibitor 7.6%.
`N#CC1=C(N)C(C#N)(C#N)C(c2ccc[nH]2)C2CCCC=C12` (stereo not drawn) gave ClpP mod -10.9%, TrxR1 substrate 5.6%, miR-21 act -10.3%, rTrxR1 inhibitor 11.2µM* and Anesthetic bind 5.6%.
`CC1CCc2[nH]c3ccc(C(=O)N(C)CC(=O)Nc4ccccc4Br)cc3c2C1` (stereo not drawn) gave ClpP mod 15.8µM*, TrxR1 substrate 5.4% and rTrxR1 inhibitor 9.9%.
For CCOc1ccc(C(C)NC(=O)CCC(=O)O)cc1 (stereo not drawn) the results were ClpP mod 28.2µM*, TrxR1 substrate 6.2%[57.1 µM], miR-21 act -4.0%, rTrxR1 inhibitor 9.0%[57.1 µM] and Anesthetic bind -11.7%.
`COC(=O)c1scc(-c2ccc(C)cc2)c1S(=O)(=O)N1CCN(c2ccccc2F)CC1` gave ClpP mod -1.3%, TrxR1 substrate 3.5%[57.1 µM], miR-21 act 0.6%, rTrxR1 inhibitor 26.8%[57.1 µM] and Anesthetic bind 55.7%.
For N#Cc1c2c(c(NCCCN3CCOCC3)n3c1nc1ccccc13)CCC2 the results were ClpP mod 31.6µM*, TrxR1 substrate 32.2%, miR-21 act 0.9%, rTrxR1 inhibitor -11.9% and Anesthetic bind 9.9%.
COC(=O)N1C(=O)[C@](Cc2ccccc2)(c2ccccc2)N1C(=O)OC was read as ClpP mod 0.6%, TrxR1 substrate -4.1%, miR-21 act 3.1%, rTrxR1 inhibitor 3.98µM* and Anesthetic bind -1.7%.
CCOc1ccc(C(=O)OC(C)C(=O)N2CCN(Cc3ccccc3)CC2)cc1 (stereo not drawn) was read as ClpP mod -0.4%, TrxR1 substrate 8.0%[57.1 µM] and rTrxR1 inhibitor 14.5%[57.1 µM].
Screening COc1ccc(CCN2CC(O)=C(c3nc4ccccc4c(=O)[nH]3)C2=N)cc1OC returned ClpP mod 22.4µM*, TrxR1 substrate 20.9%, miR-21 act -0.9%, rTrxR1 inhibitor 37.5% and Anesthetic bind -0.5%.
O=C(Nc1ccc2nc(-c3ccco3)c(-c3ccco3)nc2c1)N1CCCC1 was read as TrxR1 substrate 8.0% and rTrxR1 inhibitor inconclusive.
`O=C(CN1CCN(c2ccccc2)CC1)c1ccc2cc[nH]c2c1` gave ClpP mod inconclusive, TrxR1 substrate 1.3%[57.1 µM], miR-21 act -5.2%, rTrxR1 inhibitor -17.0%[57.1 µM] and Anesthetic bind 3.5%.
For COC(=O)c1cc(-c2ccc(C)o2)nc2ccccc12 the results were ClpP mod -1.3%, TrxR1 substrate 2.2%, miR-21 act -7.8%, rTrxR1 inhibitor 31.6µM* and Anesthetic bind 12.8%.
Screening COc1cc(CN(C(=O)COc2ccc(Br)cc2)c2ccccn2)cc(OC)c1OC returned ClpP mod -1.7%, TrxR1 substrate -7.4%, miR-21 act -5.1%, rTrxR1 inhibitor 16.1% and Anesthetic bind 0.4%.
`COc1cc(CN2CCNC(=O)C2CC(=O)O)cc(OC)c1` (stereo not drawn) gave TrxR1 substrate 6.6%, miR-21 act -1.6%, rTrxR1 inhibitor 12.0%[57.1 µM] and Anesthetic bind 0.2%.
CN(C(=O)CSC1=Nc2ccccc2C2=NC(c3ccccc3)C(=O)N12)C1CCCCC1 (stereo not drawn) was read as ClpP mod 25.1µM*, TrxR1 substrate 56.6%, miR-21 act -5.8%, rTrxR1 inhibitor -13.5% and Anesthetic bind inconclusive.
N=C(N)SCc1nc2ccccc2c(=O)n1-c1ccccc1Cl was read as ClpP mod inconclusive, TrxR1 substrate 32.0%, miR-21 act -53.6%, rTrxR1 inhibitor -7.5% and Anesthetic bind -17.3%.
Screening CCCCNC(=O)Nc1nnc(-c2ccccc2)o1 returned ClpP mod 14.1µM*, TrxR1 substrate 30.7%[57.1 µM], miR-21 act -23.6%, rTrxR1 inhibitor 43.1%[57.1 µM] and Anesthetic bind -19.6%.
`CCCCNc1nc2c(S(=O)(=O)c3ccc(C)c(C)c3)nnn2c2ccsc12` gave ClpP mod 28.2µM*, TrxR1 substrate 18.7%, miR-21 act -30.1%, rTrxR1 inhibitor 19.5% and Anesthetic bind inconclusive.
`CSc1ccc(CCNC(=O)CCc2c(C)nc3c(c(C)nn3-c3ccccc3)c2C)cc1` gave ClpP mod -6.3%, TrxR1 substrate 2.1%, miR-21 act -0.1%, rTrxR1 inhibitor 2.8% and Anesthetic bind -6.8%.
Screening Cc1[nH]c(=O)cc2ccccc12 returned ClpP mod 22.4µM*, TrxR1 substrate 9.4%, miR-21 act -2.5%, rTrxR1 inhibitor 11.7%[57.1 µM] and Anesthetic bind -4.4%.
CCC(=O)N1CCCc2cc(S(=O)(=O)N3CCC(C(=O)Nc4ccccc4CC)CC3)ccc21 was read as ClpP mod -3.2%, TrxR1 substrate -5.3%[57.1 µM], miR-21 act -6.5%, rTrxR1 inhibitor -2.3%[57.1 µM] and Anesthetic bind 38.9%.
`CCCC/C=C/[C@H](c1ccccc1)[C@H](CO)Cc1ccccc1` gave TrxR1 substrate -0.5%, rTrxR1 inhibitor 21.8% and Anesthetic bind -0.6%.
O=C(NCc1ccccc1Cl)c1ccc(S(=O)(=O)Nc2cccc(C(F)(F)F)c2)cc1 was read as ClpP mod 20µM*, TrxR1 substrate -15.9%, miR-21 act -0.9%, rTrxR1 inhibitor -6.6% and Anesthetic bind inconclusive.
`CC(C)(C)C(=O)Nc1cccc(C(=O)OCc2cc(=O)n3nc(C4CCCCC4)sc3n2)c1` gave ClpP mod -19.4%, TrxR1 substrate -0.7%[57.1 µM], miR-21 act -6.4%, rTrxR1 inhibitor 10.7%[57.1 µM] and Anesthetic bind -7.4%.
